Source: PubChem BioAssay (EPA / NIEHS)
Results filed as inconclusive are left out. Calls of active or inactive are those of the source. How the source made its calls, unless noted: active means hit-call score of the fitted dose curve at least 0.9, where 1 is the maximum; inactive means score below 0.9.

Columns and labels:
[1] = target: Caspase-3 (Homo sapiens) (UniProt P42574); experiment: NVS_ENZ_hCASP3: NovaScreen (NVS) Enzymatic Assay for human Caspase 3 (CASP3) (AID 2283139; active means hit-call score of the fitted dose curve at least 0.9, where 1 is the maximum)
In short: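 Recombinant human caspase-3 from E. coli with a fluorogenic substrate, read by fluorescence 1 h after dosing. Primary screen in duplicate at 25 uM. Actives (for example ≥30% inhibition) rerun as concentration-response up to 50 uM.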

[2] = target: human Phosphodiesterase 5 (PDE5), PDE5A (gene 8654) (UniProt O76074); experiment: NVS_ENZ_hPDE5: NovaScreen (NVS) Enzymatic Assay for human Phosphodiesterase 5 (PDE5) (AID 2283194; active means hit-call score of the fitted dose curve at least 0.9, where 1 is the maximum)
In short: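 Recombinant human PDE5 with specific substrate, read 1 h after dosing by fluorescence with electrophoretic mobility-shift separation of substrate and product. Initial single-concentration duplicate screen at 25 uM, actives followed in concentration series; loss of activity versus DMSO.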

[3] = read-out: Tumor necrosis factor receptor superfamily member 6 (Homo sapiens) (UniProt P25445); experiment: LTEA_HepaRG_FAS: Life Technologies and Expression Analysis (LTEA) Assay for Fas cell surface death receptor (FAS) using HepaRG (AID 2283447); settings: mRNA level, 48 h; actives raise or lower the signal
In short: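 FAS transcript level was measured by TaqMan qRT-PCR against three housekeeping genes after 48 h chemical exposure. Cells were HepaRG, 0.5% DMSO vehicle, with a top concentration of 100 uM and half-log dilutions over eight points, in duplicate.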

[4] = read-out: Fatty acid synthase (Homo sapiens) (UniProt P49327); experiment: LTEA_HepaRG_FASN: Life Technologies and Expression Analysis (LTEA) Assay for Fatty Acid Synthase (FASN) using HepaRG (AID 2283448); settings: mRNA level, 48 h; actives raise or lower the signal
In short: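 FASN expression changes, up or down relative to 0.5% DMSO, were measured by qRT-PCR in human HepaRG cells after 48 h treatment with chemicals at eight concentrations (half-log steps from 100 uM).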

[5] = read-out: Cyclin D2 (CCND2), CCND2 (gene 894); experiment: LTEA_HepaRG_CCND2: Life Technologies and Expression Analysis (LTEA) Assay for Cyclin D2 (CCND2) using HepaRG (AID 2283449); settings: mRNA level, 48 h; actives raise or lower the signal
In short: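 Read-out is CCND2 mRNA level measured by qRT-PCR in human HepaRG liver cells and normalised to three housekeeping genes. Chemicals were applied for 48 h at up to 100 uM, with gain or loss fitted relative to 0.5% DMSO.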

[6] = read-out: Cyclin Dependent Kinase Inhibitor 1A (CDKN1A), CDKN1A (gene 1026); experiment: LTEA_HepaRG_CDKN1A: Life Technologies and Expression Analysis (LTEA) Assay for Cyclin Dependent Kinase Inhibitor 1A (CDKN1A) using HepaRG (AID 2283450); settings: mRNA level, 48 h; actives raise or lower the signal
In short: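 HepaRG, 48 h dosing, 8-pt half-log series from 100 uM top, 0.5% DMSO vehicle, duplicates. Readout: TaqMan qRT-PCR of CDKN1A transcript, housekeeping-normalized (ACTB, GAPDH, POLR2A). Up/down curve fit relative to DMSO.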

[7] = read-out: Cyclin D1 (CCND1), CCND1 (gene 595); experiment: LTEA_HepaRG_CCND1: Life Technologies and Expression Analysis (LTEA) Assay for Cyclin D1 (CCND1) using HepaRG (AID 2283451); settings: mRNA level, 48 h; actives raise or lower the signal
In short: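 qRT-PCR (Fluidigm 96.96 array) read-out of transcript level, housekeeping-normalized (ACTB/GAPDH/POLR2A). HepaRG cells, 48 h chemical exposure, 8-point half-log series from 100 uM, 0.5% DMSO vehicle; gain or loss relative to DMSO baseline.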

[8] = read-out: catalase (CAT), CAT (gene 847); experiment: LTEA_HepaRG_CAT: Life Technologies and Expression Analysis (LTEA) Assay for catalase (CAT) using HepaRG (AID 2283452); settings: mRNA level, 48 h; actives raise or lower the signal
In short: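 Expression of CAT was quantified by TaqMan qRT-PCR with ACTB/GAPDH/POLR2A normalization after 48 h chemical exposure of HepaRG. Eight-point half-log series, top 100 uM, in 0.5% DMSO; gain or loss fitted against vehicle.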

[9] = read-out: flavin-containing dimethylaniline monooxygenases 3 (FMO3), FMO3 (gene 2328); experiment: LTEA_HepaRG_FMO3: Life Technologies and Expression Analysis (LTEA) Assay for flavin-containing dimethylaniline monooxygenases 3 (FMO3) using HepaRG (AID 2283453); settings: mRNA level, 48 h; actives raise or lower the signal
In short: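 Differentiated HepaRG cells in serum-free induction medium, exposed 48 h in duplicate to 8 half-log concentrations up to 100 uM in 0.5% DMSO. FMO3 mRNA by qRT-PCR, normalized to ACTB, GAPDH, POLR2A; bidirectional fit vs DMSO.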

[10] = read-out: Cytochrome P450 (CYP1A1), CYP1A1 (gene 1543); experiment: LTEA_HepaRG_CYP1A1: Life Technologies and Expression Analysis (LTEA) Assay for Cytochrome P450 (CYP1A1) using HepaRG (AID 2283454); settings: mRNA level, 48 h; actives raise or lower the signal
In short: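 qRT-PCR read-out: CYP1A1 transcript normalized to three housekeeping genes, fitted bidirectionally against 0.5% DMSO vehicle baseline. Human HepaRG cells, 48 h chemical exposure, 8-point half-log series topping at 100 uM.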

[11] = read-out: CFLAR gene, CFLAR (gene 8837); experiment: LTEA_HepaRG_CFLAR: Life Technologies and Expression Analysis (LTEA) Assay for CFLAR gene using HepaRG (AID 2283455); settings: mRNA level, 48 h; actives raise or lower the signal
In short: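 HepaRG, 48 h exposure, 8-pt conc-response (100 uM top, half-log), 0.5% DMSO vehicle, duplicates. CFLAR expression by qRT-PCR; ACTB/GAPDH/POLR2A normalization; gain or loss fit vs DMSO baseline.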

[12] = read-out: Forkhead box O1 (FOXO1), FOXO1 (gene 2308); experiment: LTEA_HepaRG_FOXO1: Life Technologies and Expression Analysis (LTEA) Assay for Forkhead box O1 (FOXO1) using HepaRG (AID 2283456); settings: mRNA level, 48 h; actives raise or lower the signal
In short: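 Readout is FOXO1 transcript level by multiplexed qRT-PCR against three housekeeping genes, curve-fitted in both directions relative to 0.5% DMSO vehicle. Human HepaRG cultures received chemicals for 48 h, up to 100 uM in half-log steps.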

[13] = read-out: growth arrest and DNA damage 45 (GADD45A), GADD45A (gene 1647); experiment: LTEA_HepaRG_GADD45A: Life Technologies and Expression Analysis (LTEA) Assay for growth arrest and DNA damage 45 (GADD45A) using HepaRG (AID 2283458); settings: mRNA level, 48 h; actives raise or lower the signal
In short: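 Cells plated and cultured 48 h, switched to serum-free induction medium, then dosed for 48 h (100 uM top, half-log dilutions, 0.5% DMSO). RNA was isolated and transcript measured by Fluidigm qRT-PCR.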

[14] = read-out: Forkhead box O3 (FOXO3), FOXO3 (gene 2309); experiment: LTEA_HepaRG_FOXO3: Life Technologies and Expression Analysis (LTEA) Assay for Forkhead box O3 (FOXO3) using HepaRG (AID 2283459); settings: mRNA level, 48 h; actives raise or lower the signal
In short: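 HepaRG, 48 h post-dose; 8 conc., half-log from 100 uM, 0.5% DMSO, duplicates; serum-free induction medium. Readout: FOXO3 mRNA, TaqMan qRT-PCR, housekeeping-normalized. Bidirectional curve fit vs DMSO baseline.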

[15] = read-out: ABC Transporter (ABCB1), ABCB1 (gene 5243); experiment: LTEA_HepaRG_ABCB1: Life Technologies and Expression Analysis (LTEA) Assay for ABC Transporter (ABCB1) using HepaRG (AID 2283460); settings: mRNA level, 48 h; actives raise or lower the signal
In short: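 Expression of ABCB1 was quantified by qRT-PCR against three housekeeping genes after human HepaRG cultures received test chemicals for 48 hours. Concentrations spanned eight half-log steps topping at 100 uM in 0.5% DMSO; gain or loss of signal was fitted relative to vehicle.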

[16] = read-out: growth arrest and DNA damage 45 (GADD45B), GADD45B (gene 4616); experiment: LTEA_HepaRG_GADD45B: Life Technologies and Expression Analysis (LTEA) Assay for growth arrest and DNA damage 45 (GADD45B) using HepaRG (AID 2283461); settings: mRNA level, 48 h; actives raise or lower the signal
In short: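 qRT-PCR read-out (Fluidigm TaqMan, housekeeping-normalized) of mRNA change in human HepaRG cells after 48 h chemical exposure; 8-point curve, top 100 uM, half-log steps, 0.5% DMSO vehicle; gain or loss fitted relative to DMSO baseline.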

[17] = read-out: ABC Transporter (ABCC3), ABCC3 (gene 8714); experiment: LTEA_HepaRG_ABCC3: Life Technologies and Expression Analysis (LTEA) Assay for ABC Transporter (ABCC3) using HepaRG (AID 2283462); settings: mRNA level, 48 h; actives raise or lower the signal
In short: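 qRT-PCR read-out of ABCC3 transcript, normalized to three housekeeping genes (ACTB, GAPDH, POLR2A), after 48 h chemical exposure of human HepaRG cells. Eight half-log concentrations, highest 100 uM, in 0.5% DMSO; gain or loss fitted relative to DMSO baseline.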

[18] = read-out: ABC Transporter (ABCB11), ABCB11 (gene 8647); experiment: LTEA_HepaRG_ABCB11: Life Technologies and Expression Analysis (LTEA) Assay for ABC Transporter (ABCB11) using HepaRG (AID 2283463); settings: mRNA level, 48 h; actives raise or lower the signal
In short: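 ABCB11 transcript levels are read by Fluidigm TaqMan qRT-PCR after 48 h chemical treatment of human HepaRG cells. Concentrations span 100 uM downward in half-log steps with 0.5% DMSO; gain or loss is fitted against DMSO controls.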

[19] = read-out: ABC Transporter (ABCC2), ABCC2 (gene 1244); experiment: LTEA_HepaRG_ABCC2: Life Technologies and Expression Analysis (LTEA) Assay for ABC Transporter (ABCC2) using HepaRG (AID 2283464); settings: mRNA level, 48 h; actives raise or lower the signal
In short: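 qRT-PCR (TaqMan, Fluidigm array) read-out of ABCC2 mRNA, normalized to three housekeeping genes. Differentiated HepaRG cells were treated 48 h in serum-free induction medium with 8-point half-log series from 100 uM in 0.5% DMSO; curves fitted bidirectionally relative to DMSO.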

[20] = read-out: Broad substrate specificity ATP-binding cassette transporter ABCG2 (Homo sapiens) (UniProt Q9UNQ0); experiment: LTEA_HepaRG_ABCG2: Life Technologies and Expression Analysis (LTEA) Assay for ABC Transporter (ABCG2) using HepaRG (AID 2283465); settings: mRNA level, 48 h; actives raise or lower the signal
In short: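 Read-out is ABCG2 mRNA induction or loss quantified by qRT-PCR after 48 h chemical treatment of human HepaRG cells, normalized to three housekeeping genes. Concentrations reached 100 uM top in half-log steps; fitting was bidirectional against 0.5% DMSO.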

Chain of Broad substrate specificity ATP-binding cassette transporter ABCG2 (Homo sapiens) (Q9UNQ0 whole entry, looked up): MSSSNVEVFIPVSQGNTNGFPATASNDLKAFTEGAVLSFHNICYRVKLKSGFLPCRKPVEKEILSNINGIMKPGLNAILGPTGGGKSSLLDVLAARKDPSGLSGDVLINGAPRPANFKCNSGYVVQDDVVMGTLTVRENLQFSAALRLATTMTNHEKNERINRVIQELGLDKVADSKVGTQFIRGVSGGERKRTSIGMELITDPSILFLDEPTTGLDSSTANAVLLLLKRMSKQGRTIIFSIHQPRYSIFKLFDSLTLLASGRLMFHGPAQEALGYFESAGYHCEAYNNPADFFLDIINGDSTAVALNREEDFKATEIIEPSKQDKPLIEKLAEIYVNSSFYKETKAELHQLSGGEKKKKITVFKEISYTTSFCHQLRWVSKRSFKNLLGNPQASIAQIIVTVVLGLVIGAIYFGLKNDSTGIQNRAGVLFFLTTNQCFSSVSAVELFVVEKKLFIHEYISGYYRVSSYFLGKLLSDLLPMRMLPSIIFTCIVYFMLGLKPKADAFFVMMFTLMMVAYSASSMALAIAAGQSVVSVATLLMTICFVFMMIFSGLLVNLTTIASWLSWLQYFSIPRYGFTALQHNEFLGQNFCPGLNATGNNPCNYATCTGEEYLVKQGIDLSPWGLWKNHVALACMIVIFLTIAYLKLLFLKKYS
Chain of Fatty acid synthase (Homo sapiens) (P49327 whole entry, looked up): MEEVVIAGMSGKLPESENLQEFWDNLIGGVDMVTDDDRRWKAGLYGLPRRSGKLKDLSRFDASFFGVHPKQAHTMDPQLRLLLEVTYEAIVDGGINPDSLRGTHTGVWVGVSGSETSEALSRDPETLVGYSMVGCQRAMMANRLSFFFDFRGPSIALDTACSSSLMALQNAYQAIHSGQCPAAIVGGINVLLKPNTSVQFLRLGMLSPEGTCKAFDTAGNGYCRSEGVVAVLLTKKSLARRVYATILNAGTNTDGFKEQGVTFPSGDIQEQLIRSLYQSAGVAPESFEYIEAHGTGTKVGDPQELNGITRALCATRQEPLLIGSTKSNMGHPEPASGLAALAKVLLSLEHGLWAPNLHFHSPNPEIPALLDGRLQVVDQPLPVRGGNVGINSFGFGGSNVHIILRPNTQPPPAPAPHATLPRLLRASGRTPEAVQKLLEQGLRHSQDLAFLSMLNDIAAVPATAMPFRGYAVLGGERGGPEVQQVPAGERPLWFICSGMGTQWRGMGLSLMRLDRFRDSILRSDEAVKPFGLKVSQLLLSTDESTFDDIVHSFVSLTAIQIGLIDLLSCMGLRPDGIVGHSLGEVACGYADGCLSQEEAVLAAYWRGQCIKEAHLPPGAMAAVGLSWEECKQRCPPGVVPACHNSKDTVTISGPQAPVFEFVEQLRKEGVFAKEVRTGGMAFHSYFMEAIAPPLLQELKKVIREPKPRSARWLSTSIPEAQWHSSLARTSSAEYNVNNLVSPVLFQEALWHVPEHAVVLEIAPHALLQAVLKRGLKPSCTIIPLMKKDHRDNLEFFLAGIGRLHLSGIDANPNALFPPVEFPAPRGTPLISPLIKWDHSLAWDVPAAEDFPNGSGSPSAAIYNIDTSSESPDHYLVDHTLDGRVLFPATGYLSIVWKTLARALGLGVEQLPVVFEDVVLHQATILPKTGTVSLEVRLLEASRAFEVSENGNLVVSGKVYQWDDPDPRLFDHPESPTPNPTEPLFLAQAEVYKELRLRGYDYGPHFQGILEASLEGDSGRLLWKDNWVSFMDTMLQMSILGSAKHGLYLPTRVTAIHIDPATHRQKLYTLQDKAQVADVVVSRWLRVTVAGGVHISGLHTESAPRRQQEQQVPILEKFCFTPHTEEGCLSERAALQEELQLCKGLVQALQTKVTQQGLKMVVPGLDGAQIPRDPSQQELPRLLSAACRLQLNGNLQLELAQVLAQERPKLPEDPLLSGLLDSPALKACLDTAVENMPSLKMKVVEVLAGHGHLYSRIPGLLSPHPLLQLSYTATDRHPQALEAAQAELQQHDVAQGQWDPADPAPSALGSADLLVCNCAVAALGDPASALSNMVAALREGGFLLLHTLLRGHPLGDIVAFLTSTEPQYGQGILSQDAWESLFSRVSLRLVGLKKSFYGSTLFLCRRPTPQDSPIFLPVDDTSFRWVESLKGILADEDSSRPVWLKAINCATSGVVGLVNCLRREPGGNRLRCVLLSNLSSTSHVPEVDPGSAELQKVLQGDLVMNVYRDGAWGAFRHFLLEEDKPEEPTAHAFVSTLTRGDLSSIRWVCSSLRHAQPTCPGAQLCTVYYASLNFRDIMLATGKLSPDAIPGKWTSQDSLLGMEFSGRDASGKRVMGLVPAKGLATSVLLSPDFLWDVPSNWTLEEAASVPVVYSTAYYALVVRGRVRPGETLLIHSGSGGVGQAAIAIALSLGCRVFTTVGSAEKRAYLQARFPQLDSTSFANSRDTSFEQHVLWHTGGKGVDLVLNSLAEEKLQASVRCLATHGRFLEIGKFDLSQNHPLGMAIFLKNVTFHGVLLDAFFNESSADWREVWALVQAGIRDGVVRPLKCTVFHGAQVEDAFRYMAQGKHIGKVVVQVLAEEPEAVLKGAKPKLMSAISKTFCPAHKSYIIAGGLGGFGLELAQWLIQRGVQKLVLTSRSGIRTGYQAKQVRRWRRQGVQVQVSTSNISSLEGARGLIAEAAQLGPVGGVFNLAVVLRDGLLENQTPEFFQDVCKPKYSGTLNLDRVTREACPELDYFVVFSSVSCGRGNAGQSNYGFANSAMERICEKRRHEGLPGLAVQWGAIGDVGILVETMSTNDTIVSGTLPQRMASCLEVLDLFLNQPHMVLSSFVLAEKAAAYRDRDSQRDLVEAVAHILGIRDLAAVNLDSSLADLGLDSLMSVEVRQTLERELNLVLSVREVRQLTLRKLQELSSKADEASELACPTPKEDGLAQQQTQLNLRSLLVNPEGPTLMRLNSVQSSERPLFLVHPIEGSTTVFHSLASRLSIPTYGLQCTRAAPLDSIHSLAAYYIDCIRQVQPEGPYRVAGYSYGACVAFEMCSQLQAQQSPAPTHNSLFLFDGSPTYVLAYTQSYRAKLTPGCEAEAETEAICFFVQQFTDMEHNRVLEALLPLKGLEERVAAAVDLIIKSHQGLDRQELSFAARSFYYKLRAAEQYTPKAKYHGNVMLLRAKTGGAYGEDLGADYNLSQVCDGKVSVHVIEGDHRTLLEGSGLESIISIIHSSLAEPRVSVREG
Chain of Caspase-3 (Homo sapiens) (P42574 whole entry, looked up): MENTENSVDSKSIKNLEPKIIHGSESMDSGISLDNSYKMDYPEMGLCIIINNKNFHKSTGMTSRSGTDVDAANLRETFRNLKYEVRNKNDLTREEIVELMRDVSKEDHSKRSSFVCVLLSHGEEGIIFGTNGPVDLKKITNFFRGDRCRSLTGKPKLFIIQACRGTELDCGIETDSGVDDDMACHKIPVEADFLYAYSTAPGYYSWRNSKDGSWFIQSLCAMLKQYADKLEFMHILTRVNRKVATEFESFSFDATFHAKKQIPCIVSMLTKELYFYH

Q: `CCC(C)=NO` was tested. Which outcome [1] did it give?
A: inactive

Q: And the outcome [2]?
A: inactive

Q: What about the outcome [3] of the same compound?
A: inactive

Q: And the outcome [4]?
A: inactive

Q: And the outcome [5]?
A: inactive

Q: What about the outcome [6] of the same compound?
A: inactive

Q: What about the outcome [7] of the same compound?
A: inactive

Q: And the outcome [8]?
A: inactive

Q: What about the outcome [9] of the same compound?
A: inactive

Q: What about the AC50 [10] of the same compound?
A: 49.8 µM (active)

Q: And the outcome [11]?
A: inactive

Q: And the outcome [12]?
A: inactive

Q: What about the outcome [13] of the same compound?
A: inactive

Q: What about the outcome [14] of the same compound?
A: inactive

Q: And the outcome [15]?
A: inactive

Q: What about the outcome [16] of the same compound?
A: inactive

Q: And the outcome [17]?
A: inactive

Q: And the outcome [18]?
A: inactive

Q: What about the outcome [19] of the same compound?
A: inactive

Q: What about the outcome [20] of the same compound?
A: inactive
